# Source: the supplement of paper PMC12340641
# Assays:
# [1] = target: IKZF1 (dCK*-IKZF1 fusion in HEK293FT) (UniProt Q13422); experiment: inhibition of IKZF1 HTRF signal (DMSO = 0%, pomalidomide 10 uM = 100%); higher = lower IKZF1 protein level; settings: compound concentration: 5 uM, overnight (~20 h)
# Procedure, shortened: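 Values are percent inhibition of IKZF1 signal, normalised plate by plate against vehicle and a reference degrader. HEK293FT cells stably expressing an IKZF1 fusion were seeded at 2000 per well in 384-well plates and exposed to 5 μM compound in single wells overnight at 37 °C. After 30 min lysis at room temperature, lysates were incubated overnight with a commercial HTRF total-IKZF1 antibody kit, and the background-subtracted 665/620 nm time-resolved FRET ratio was read. On each plate, vehicle was set at 0% and the reference degrader at 100%.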
# HEK293FT dCK*-only = experiment: relative growth in counter assay (no AraC = 100%, AraC + DMSO = 0%); higher = more growth rescue independent of IKZF1; settings: compound concentration: 5 uM; AraC concentration: 0.3 uM; overnight pretreatment + 4 days AraC
# Procedure, shortened: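 This counter assay used HEK293FT cells expressing only an engineered kinase construct, seeded at 300 per well in 384-well plates. Compound was added at 5 μM 2 h after seeding, and after overnight at 37 °C the cells received a nucleoside suicide substrate at 0.3 μM plus medium for 4 days. On day 5, nuclei stained with Hoechst 33342 were counted by imaging, and relative growth was normalised per plate; wells without suicide substrate were set at 100% and wells with substrate plus vehicle at 0%.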
# HEK293FT dCK*-IKZF1 = experiment: relative growth recovery (pomalidomide 10 uM = 100%, DMSO = 0%); higher = more growth rescue (IKZF1 fusion degradation); settings: compound concentration: 5 uM; AraC concentration: 0.3 uM; overnight pretreatment + 4 days AraC
# Procedure, shortened: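 On day 5, whole-well imaging was used to count Hoechst 33342-stained nuclei of HEK293FT cells stably carrying a deoxycytidine kinase–IKZF1 fusion. These cells had received 5 μM compound 2 h after seeding, followed after overnight at 37 °C by a nucleoside suicide substrate at 0.3 μM plus medium for 4 days. Growth recovery was normalised on each plate against a reference degrader and vehicle, which defined 100% and 0%, and values are duplicate means from separate days.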
# Sequence of IKZF1 (dCK*-IKZF1 fusion in HEK293FT) (Q13422 whole entry, looked up, the tested form may be a part): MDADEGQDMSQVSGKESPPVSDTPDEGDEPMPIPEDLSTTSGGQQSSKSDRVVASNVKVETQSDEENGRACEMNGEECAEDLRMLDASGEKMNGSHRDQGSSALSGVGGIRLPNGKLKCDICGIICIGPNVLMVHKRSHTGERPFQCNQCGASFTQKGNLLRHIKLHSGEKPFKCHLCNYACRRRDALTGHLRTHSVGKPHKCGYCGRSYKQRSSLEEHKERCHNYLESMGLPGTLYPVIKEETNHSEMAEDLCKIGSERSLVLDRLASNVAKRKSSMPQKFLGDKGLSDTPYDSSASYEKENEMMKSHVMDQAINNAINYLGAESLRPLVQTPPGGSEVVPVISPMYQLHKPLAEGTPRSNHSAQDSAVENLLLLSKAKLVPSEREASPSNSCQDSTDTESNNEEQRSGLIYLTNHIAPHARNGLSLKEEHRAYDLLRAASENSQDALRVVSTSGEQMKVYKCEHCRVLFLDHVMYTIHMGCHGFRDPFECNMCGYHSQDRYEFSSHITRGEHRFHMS
smiles,measurement,setting,value
COCC(=O)O[C@]1(CCN(C)CCCc2nc3ccccc3[nH]2)CCc2cc(F)ccc2[C@@H]1C(C)C [mibefradil],inhibition of IKZF1 HTRF signal,[1],-3.89%
same,relative growth in counter assay,HEK293FT dCK*-only,-13.3%
same,relative growth recovery,HEK293FT dCK*-IKZF1,-3.87%
COc1cc([C@@H]2c3cc4c(cc3[C@@H](O[C@@H]3O[C@@H]5CO[C@@H](C)O[C@H]5[C@H](O)[C@H]3O)[C@H]3COC(=O)[C@H]23)OCO4)cc(OC)c1OP(=O)(O)O [Etoposide phosphate],inhibition of IKZF1 HTRF signal,[1],-12.6%
same,relative growth in counter assay,HEK293FT dCK*-only,-33.9%
same,relative growth recovery,HEK293FT dCK*-IKZF1,-13%
O=C(O)c1ccc(/C=C2/SC(=S)N(c3cccc(C(F)(F)F)c3)C2=O)cc1,inhibition of IKZF1 HTRF signal,[1],-26.9%
same,relative growth in counter assay,HEK293FT dCK*-only,-1.87%
same,relative growth recovery,HEK293FT dCK*-IKZF1,-0.07%
O=C(Nc1ccc(Cl)nc1)c1ccc(Cl)cc1,inhibition of IKZF1 HTRF signal,[1],-32.9%
same,relative growth in counter assay,HEK293FT dCK*-only,4.25%
same,relative growth recovery,HEK293FT dCK*-IKZF1,3.85%
CNCCC(Oc1ccc(C(F)(F)F)cc1)c1ccccc1 (stereo not given),inhibition of IKZF1 HTRF signal,[1],-36.8%
same,relative growth in counter assay,HEK293FT dCK*-only,6.85%
same,relative growth recovery,HEK293FT dCK*-IKZF1,0.235%
O=C1[C@H]2CCCC[C@H]2C(=O)N1CCCCN1CCN(c2nsc3ccccc23)CC1 [Perospirone],inhibition of IKZF1 HTRF signal,[1],16.4%
same,relative growth in counter assay,HEK293FT dCK*-only,19.5%
same,relative growth recovery,HEK293FT dCK*-IKZF1,13.7%
CC(C)(C)c1ccc(-c2nc3cccc(N4CCN(Cc5ccc6nccnc6c5)CC4)c3[nH]2)cc1,inhibition of IKZF1 HTRF signal,[1],-23.9%
same,relative growth in counter assay,HEK293FT dCK*-only,5.2%
same,relative growth recovery,HEK293FT dCK*-IKZF1,9.79%
NS(=O)(=O)Cc1noc2ccccc12 [zonisamide],inhibition of IKZF1 HTRF signal,[1],-28.2%
same,relative growth in counter assay,HEK293FT dCK*-only,2.4%
same,relative growth recovery,HEK293FT dCK*-IKZF1,-2.26%
c1ccc(C(NCCNC(c2ccccc2)c2ccccc2)c2ccccc2)cc1,inhibition of IKZF1 HTRF signal,[1],-1.32%
same,relative growth in counter assay,HEK293FT dCK*-only,3.27%
same,relative growth recovery,HEK293FT dCK*-IKZF1,3.32%
CC(C)(C)c1ccc(-c2nc3ccccc3[nH]2)cc1,inhibition of IKZF1 HTRF signal,[1],-0.19%
same,relative growth in counter assay,HEK293FT dCK*-only,3.59%
same,relative growth recovery,HEK293FT dCK*-IKZF1,11.5%
COc1cc([C@@H]2c3cc4c(cc3[C@@H](O[C@@H]3O[C@@H]5COC(c6cccs6)O[C@H]5[C@H](O)[C@H]3O)[C@H]3COC(=O)C23)OCO4)cc(OC)c1O (stereo not given in full) [Teniposide],inhibition of IKZF1 HTRF signal,[1],-45.1%
same,relative growth in counter assay,HEK293FT dCK*-only,-34.3%
same,relative growth recovery,HEK293FT dCK*-IKZF1,-12.5%
C[C@@H]1CC2C3CCC4=CC(=O)C=C[C@]4(C)[C@@]3(F)[C@@H](O)C[C@]2(C)[C@H]1C(=O)CO (stereo not given in full),inhibition of IKZF1 HTRF signal,[1],19.4%
same,relative growth in counter assay,HEK293FT dCK*-only,-5.74%
same,relative growth recovery,HEK293FT dCK*-IKZF1,-0.19%
"O=C(CCCCCCC(=O)Nc1ccccc1)NO [Vorinostat (SAHA, MK0683)]",inhibition of IKZF1 HTRF signal,[1],-29.5%
same,relative growth in counter assay,HEK293FT dCK*-only,-30.5%
same,relative growth recovery,HEK293FT dCK*-IKZF1,-11.6%
CN(C)C(=O)C(CCN1CCC(O)(c2ccc(Cl)cc2)CC1)(c1ccccc1)c1ccccc1,inhibition of IKZF1 HTRF signal,[1],-14.4%
same,relative growth in counter assay,HEK293FT dCK*-only,0.63%
same,relative growth recovery,HEK293FT dCK*-IKZF1,-0.755%
CCCCCCCCCCCCC[N+](C)(C)Cc1ccccc1,inhibition of IKZF1 HTRF signal,[1],7.81%
same,relative growth in counter assay,HEK293FT dCK*-only,-14.8%
same,relative growth recovery,HEK293FT dCK*-IKZF1,-5.53%
CCCCC1C(=O)N(c2ccccc2)N(c2ccc(O)cc2)C1=O (stereo not given),inhibition of IKZF1 HTRF signal,[1],-36.3%
same,relative growth in counter assay,HEK293FT dCK*-only,-34.9%
same,relative growth recovery,HEK293FT dCK*-IKZF1,-12.7%
Cc1ccc(/C=C2\CNC/C(=C\c3ccc(C)cc3)C2=O)cc1,inhibition of IKZF1 HTRF signal,[1],-70%
same,relative growth in counter assay,HEK293FT dCK*-only,-34.5%
same,relative growth recovery,HEK293FT dCK*-IKZF1,-12.6%
C/C=C(/C(=C/C)c1ccc(O)cc1)c1ccc(O)cc1 [dienestrol],inhibition of IKZF1 HTRF signal,[1],-24%
same,relative growth in counter assay,HEK293FT dCK*-only,-2.14%
same,relative growth recovery,HEK293FT dCK*-IKZF1,-1.6%
CC(=O)c1ccc(S(=O)(=O)NC(=O)NC2CCCCC2)cc1,inhibition of IKZF1 HTRF signal,[1],-56.1%
same,relative growth in counter assay,HEK293FT dCK*-only,5.07%
same,relative growth recovery,HEK293FT dCK*-IKZF1,1.03%
C=CC[C@@H]1/C=C(\C)C[C@H](C)C[C@H](OC)[C@H]2O[C@@](O)(C(=O)C(=O)N3CCCC[C@H]3C(=O)O[C@H](/C(C)=C/[C@@H]3CC[C@@H](O)[C@H](OC)C3)[C@H](C)[C@@H](O)CC1=O)[C@H](C)C[C@@H]2OC [Tacrolimus],inhibition of IKZF1 HTRF signal,[1],-32.9%
same,relative growth in counter assay,HEK293FT dCK*-only,18.6%
same,relative growth recovery,HEK293FT dCK*-IKZF1,12.2%
CCN(CC)CCOc1ccccc1C(=O)CCc1ccccc1 [etafenone],inhibition of IKZF1 HTRF signal,[1],11%
same,relative growth in counter assay,HEK293FT dCK*-only,2.17%
same,relative growth recovery,HEK293FT dCK*-IKZF1,-1.08%
Oc1c(Cl)cc(Cl)c(Cl)c1Cc1c(O)c(Cl)cc(Cl)c1Cl [Hexachlorophene],inhibition of IKZF1 HTRF signal,[1],-78.9%
same,relative growth in counter assay,HEK293FT dCK*-only,0.51%
same,relative growth recovery,HEK293FT dCK*-IKZF1,-1.27%
NC(=O)c1ccc[n+]([C@@H]2O[C@H](COP(=O)(O)OP(=O)(O)OC[C@H]3O[C@@H](n4cnc5c(N)ncnc54)[C@H](O)[C@@H]3O)[C@@H](O)[C@H]2O)c1,inhibition of IKZF1 HTRF signal,[1],-23.1%
same,relative growth in counter assay,HEK293FT dCK*-only,5.09%
same,relative growth recovery,HEK293FT dCK*-IKZF1,1.08%
CN(C)CCN1C(=O)c2cccc3cc(N)cc(c23)C1=O [Amonafide],inhibition of IKZF1 HTRF signal,[1],27.6%
same,relative growth in counter assay,HEK293FT dCK*-only,-32.4%
same,relative growth recovery,HEK293FT dCK*-IKZF1,-11.7%
Nc1nc(N)c2nc(-c3ccccc3)c(N)nc2n1,inhibition of IKZF1 HTRF signal,[1],3.18%
same,relative growth in counter assay,HEK293FT dCK*-only,-11%
same,relative growth recovery,HEK293FT dCK*-IKZF1,-5.46%
COc1cc2c(cc1OC)[C@@H]1Cc3ccc(OC)c(OC)c3CN1CC2 [Rotundine],inhibition of IKZF1 HTRF signal,[1],14.2%
same,relative growth in counter assay,HEK293FT dCK*-only,-31.5%
same,relative growth recovery,HEK293FT dCK*-IKZF1,-10.7%
Cc1ccnc(NS(=O)(=O)c2ccc(N)cc2)n1,inhibition of IKZF1 HTRF signal,[1],-32.2%
same,relative growth in counter assay,HEK293FT dCK*-only,1.25%
same,relative growth recovery,HEK293FT dCK*-IKZF1,1.5%
C=C1C(=O)O[C@H]2[C@H]1CC/C(C)=C\CC[C@@]1(C)O[C@@H]21 [Parthenolide ((-)-Parthenolide)],inhibition of IKZF1 HTRF signal,[1],-18.3%
same,relative growth in counter assay,HEK293FT dCK*-only,-33.7%
same,relative growth recovery,HEK293FT dCK*-IKZF1,-11.6%
CN1CCCCC1CCN1c2ccccc2Sc2ccc(S(C)=O)cc21 (stereo not given) [mesoridazine besylate],inhibition of IKZF1 HTRF signal,[1],-49.8%
same,relative growth in counter assay,HEK293FT dCK*-only,10.8%
same,relative growth recovery,HEK293FT dCK*-IKZF1,-0.555%
Cc1cccc(CCN2CCC(C(=O)c3ccc(NS(C)(=O)=O)cc3)CC2)n1,inhibition of IKZF1 HTRF signal,[1],-18.6%
same,relative growth in counter assay,HEK293FT dCK*-only,-7.85%
same,relative growth recovery,HEK293FT dCK*-IKZF1,-0.45%
